ChEMBL document CHEMBL4513216, “Probing the Open Global Health Chemical Diversity Library for Multistage-Active Starting Points for Next-Generation Antimalarials” (ACS Infect Dis, 2020)
The whole screen tested about 69,000 compounds, of which about 8,600 (12%) showed an effect of 50% or more. This excerpt belongs to a sample that is enriched for strong results.

tested on: Plasmodium berghei; assay: Screen against P. berghei liver stage (PbLuc), transformed with Luciferase, at 10uM; type: functional, HepG2; settings: tested at 10 uM

Row | SMILES | INHIBITION [%]
1 | CN1C[C@@H](N)C[C@H]1C(=O)N1CCC(Cc2ccc(F)cc2)CC1 | 58.1
2 | CN(C)c1cc(CNC(=O)c2ccc(O)nc2)ccn1 | 9.64
3 | CCCS(=O)(=O)NCCn1ccc(-c2cccs2)n1 | 34.6
4 | COCc1ncc(CN2CCC3(CCNC(=O)CC3)CC2)cn1 | -47
5 | Cc1cccc2nc(-c3nc4c([nH]3)CCCNC4=O)cn12 | -176
6 | CC(C)Sc1ncccc1C(=O)NCc1ccc(CS(C)(=O)=O)cc1 | 14.4
7 | Cc1noc(C)c1CN1CCCC1c1c(C)nn(C)c1Cl (stereo not given) | -16
8 | COCc1ccc(CN[C@H]2C[C@@H](Cc3cc(CCO)on3)C2(C)C)o1 | 30.5
9 | Cc1cc2nc(CN(C)c3ccc(Cl)cc3)cc(=O)n2o1 | 56
10 | CCCN(CCS(C)(=O)=O)C1CCc2ccccc2C1 (stereo not given) | 53.5
11 | Cc1nccn1CCN(C)c1nc(-c2cccnc2)nc2c1CCNC2 | -1.25
12 | Cc1cc(F)ccc1CNCCn1cccn1 | 30.1
13 | Cc1ocnc1C(=O)N(C)[C@@H]1CC[C@@H](Oc2ccccc2)[C@@H]1O | 16.2
14 | O=C(CCN1CCCCCC1c1ccco1)N1CCOCC1 (stereo not given) | 19.5
15 | CS(=O)(=O)NC1(CCc2ccc(NC(=O)C3CC3)nc2)CCCCC1 | 40.6
16 | Cc1n[nH]c(C)c1C1COCCN1C(=O)c1ccc(Cl)o1 (stereo not given) | -0.482
17 | Cc1cc(Br)oc1C(=O)N1CCCN(CC(N)=O)CC1 | 30.3
18 | O=C(NC1CCCc2nc(N3CCOCC3)ncc21)C1CCCCC1 (stereo not given) | 17.1
19 | Cn1cc(C2CCCN2C(=O)c2cnc(-c3ccccn3)s2)cn1 (stereo not given) | -59.7
20 | CCCNC(=O)COc1cccc(-c2nc(C(C)C)no2)c1 | 31.3
21 | NC(=O)C1CCN(c2nc3nccc(-c4cccnc4)c3c(=O)[nH]2)CC1 | 47.4
22 | CC(C)(C)c1nc(CN2CCOC(Cn3cncn3)C2)cs1 (stereo not given) | 44.3
23 | NS(=O)(=O)c1ccc(NCc2ccccc2)cc1C(F)(F)F | 77.7
24 | Fc1ccc(N2CCOC3(COCCN(c4ncccn4)C3)C2)cc1 (stereo not given) | 61.1
25 | Cc1ccc(-n2nc(C)c3c(C)cc(OCC(=O)NC(C)C)nc32)cc1 | 2.55
26 | Cn1cc(C(=O)NCc2cn3c(n2)CN(CC2CCCC2)CC3)cn1 | -2.17
27 | COCCN(Cc1ccco1)c1ncc(C#N)cc1Cl | 28
28 | Cc1noc(C)c1-c1ccc(C2CCCN2C(=O)c2ccncn2)nc1 (stereo not given) | 61.7

Row | SMILES | INHIBITION [%]
29 | Cc1cc(C)cc(OCC(=O)N2CCCC2)c1 | -55.3
30 | COCCO[C@H]1CCN(Cc2cnn(C)c2)[C@H]1Cc1cccnc1 | 9.51
31 | CSc1nccc(N2C[C@H]3CC[C@@H](C2)N(CC2CCC2)C3=O)n1 | 22.3
32 | Fc1ccc(-c2noc(CN3CCC(c4cc[nH]n4)CC3)n2)cc1 | 34.6
33 | CCN(CC)Cc1nc2c(o1)CN(C(=O)c1ccc3[nH]ccc3c1)C2 | 0.804
34 | CC(C)c1n[nH]c(C2CN(C(=O)c3cc(Cl)c[nH]3)CCO2)n1 (stereo not given) | -17.4
35 | O=C(NCc1cccs1)c1[nH]nc2c1CS(=O)(=O)CC2 | -22.3
36 | CC(C)C1CN(C(=O)c2cn3ccccc3n2)CCCN1CC1CC1 (stereo not given) | 47.6
37 | CCC1=N[C@@]2(CC[C@@H]3CN(C(=O)Nc4ccccc4)C[C@@H]32)C(=O)N1C | 26.3
38 | CCc1nccn1-c1cccc(C2CCCN2)n1 (stereo not given) | 31.3
39 | COC(=O)CN1CCC(C(F)(F)F)CC1 | -8.9
40 | Cc1cnn(C2CN(Cc3nc(-c4ccco4)no3)C2)c1 | -0.847
41 | Cc1c(OCC(=O)NCc2ccccc2)c(=O)ccn1C | 57.3
42 | CN(C)CCO[C@H]1C[C@@H](O)C12CCN(c1nccc3ccccc13)CC2 | -3.58
43 | Cc1nc(CNC(=O)Nc2cc(F)ccc2OC(F)F)no1 | 5.91
44 | Cc1noc(C)c1CNCc1nn(-c2ccccc2)c2c1CCC2 | -0.159
45 | COc1cc(CNCc2ccc(NC(=O)NC(C)C)cc2)cc(OC)c1 | 60
46 | CCc1nc(C2CCCN(C(=O)c3ccccc3Cl)C2)no1 (stereo not given) | 42
47 | O=C(c1ccccn1)N1Cc2nccn2CC(CN2CCOCC2)C1 (stereo not given) | 38.7
48 | COc1ccc(CSc2nnc(N)n2C2CC2)cc1Cl | 46.3
49 | CNc1nc(CNC(=O)Nc2cccc(CN(C)C)c2)cs1 | -0.74
50 | COc1cccc(CNCc2ccnc(N3CCOCC3)c2)c1OC | 50.5
51 | Cc1cc(NC(=O)C2CCN(c3nnc(C)c(C)c3C#N)CC2)no1 | 19.4
52 | Cc1ccnc(C2(C)CCCN2S(=O)(=O)c2c(C)noc2C)n1 (stereo not given) | 0.705
53 | COC(=O)Cn1c(=O)cc(C(F)F)c2c(C)nn(CC(F)F)c21 | -12.975
54 | CCCS(=O)(=O)N1CCC(NCc2c(C)nn(C)c2OC)CC1 | -10.9
55 | Cc1noc(C2CCN(C(=O)Nc3ccc(N(C)C)nc3)CC2)n1 | 24.95
